According to the supplement of paper PMC10849652:
Of roughly 8,800 targets only a part is listed; those with a hit were picked by preference. About 0.5% of all pairs of compound and target were hits.

Key:
Assay in all cases: log2 fold change, soluble protein after heating vs DMSO (PISA); higher = thermal stabilisation; K562 lysate, 10 uM; active = over 0.2 and 3.5 SD of the protein, either way, in both replicates (recomputed)
[1] = compound: C1=CC=C(C=C1)[C@H](COC2=CC3=C(C=C2)NC(=O)N3)NC(=O)C4=CC=CN(C4=O)CC5=CC(=C(C=C5)F)F
How it was run: (§1)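 Soluble protein was defined as the supernatant remaining after 21,000xg for 90 min, following pooling of heated aliquots and adjustment to 0.5% NP-40 at 4°C. Before that, crude K562 extract at 1 mg/mL protein in PBS pH 7.4 with 1 mM MgCl2 was treated with 10 μM compound for 30 min and heated for 3 min across 48°C-58°C. Quantification used TMTpro 16plex LC-MS/MS with channel sums equalised, and values are log-two fold changes in thermal stability relative to solvent controls from duplicates.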

[2] = compound: CC1=C(SC2=C1C(=N[C@H](C3=NN=C(N32)C)CC(=O)N)C4=CC=C(C=C4)Cl)C
How it was run: as §1

[3] = compound: CC1=C2C(=CC=C1)N=C(N(C2=O)C3=CC=CC=C3C)CN4C=NC5=C(N=CN=C54)N
How it was run: as §1

[4] = compound: Cc1sc2c(c1C)C(c1ccc(Cl)cc1)=N[C@@H](CC(=O)OC(C)(C)C)c1nnc(C)n1-2
How it was run: as §1

[5] = compound: c1ccc([C@@H]2C[C@H]2NC2CCNCC2)cc1
How it was run: as §1

Measured: log2 fold change

NLRP2 (UniProt Q9NX02)
inactive: [1] -0.01 | [2] -0.027 | [3] -0.015 | [4] 0.03 | [5] 0.093

PAIP2 (UniProt Q9BPZ3)
inactive: [1] -0.009 | [2] 0.042 | [3] 0.03 | [4] 0.021 | [5] 0.036

NSA2 (UniProt O95478)
inactive: [1] 0.111 | [2] -0.135 | [3] -0.018 | [4] -0.042 | [5] 0.122

PBK (UniProt Q96KB5)
inactive: [1] -0.002 | [2] 0.006 | [3] 0.006 | [4] 0.023 | [5] 0.029

NUB1 (UniProt Q9Y5A7)
inactive: [1] -0.011 | [2] 0.029 | [3] 0.025 | [4] 0.013 | [5] 0.039

NGLY1 (UniProt Q96IV0)
inactive: [1] -0.011 | [2] 0.002 | [3] 0.016 | [4] -0.018 | [5] -0.07

OPA1 isoform 2 (UniProt O60313)
Chain of UniProt O60313 (O60313 whole entry, looked up): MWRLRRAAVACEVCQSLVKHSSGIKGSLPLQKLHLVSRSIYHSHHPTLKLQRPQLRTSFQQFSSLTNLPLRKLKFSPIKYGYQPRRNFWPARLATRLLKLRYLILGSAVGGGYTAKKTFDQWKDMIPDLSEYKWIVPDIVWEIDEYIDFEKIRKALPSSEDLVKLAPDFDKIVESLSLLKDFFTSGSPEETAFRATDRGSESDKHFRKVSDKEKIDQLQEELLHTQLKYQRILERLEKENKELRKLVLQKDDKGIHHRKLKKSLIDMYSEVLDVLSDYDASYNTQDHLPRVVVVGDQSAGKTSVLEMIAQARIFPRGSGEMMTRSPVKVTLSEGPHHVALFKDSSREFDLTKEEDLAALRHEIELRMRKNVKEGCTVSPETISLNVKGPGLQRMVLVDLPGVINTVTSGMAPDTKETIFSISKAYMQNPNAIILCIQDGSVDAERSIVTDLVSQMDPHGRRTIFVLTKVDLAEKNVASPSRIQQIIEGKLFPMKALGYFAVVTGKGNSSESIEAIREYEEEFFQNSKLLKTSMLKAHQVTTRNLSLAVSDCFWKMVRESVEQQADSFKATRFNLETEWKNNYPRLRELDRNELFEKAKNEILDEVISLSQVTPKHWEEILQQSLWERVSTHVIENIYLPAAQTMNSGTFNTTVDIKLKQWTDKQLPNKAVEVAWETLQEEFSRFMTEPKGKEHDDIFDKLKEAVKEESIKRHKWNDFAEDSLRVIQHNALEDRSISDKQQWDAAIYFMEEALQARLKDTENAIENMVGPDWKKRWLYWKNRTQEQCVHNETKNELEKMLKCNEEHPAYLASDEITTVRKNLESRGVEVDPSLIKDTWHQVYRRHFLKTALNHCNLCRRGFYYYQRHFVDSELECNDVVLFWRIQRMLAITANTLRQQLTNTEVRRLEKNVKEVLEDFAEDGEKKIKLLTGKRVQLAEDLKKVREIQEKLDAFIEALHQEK
inactive: [1] -0.048 | [2] 0.021 | [3] 0.038 | [4] 0.005 | [5] 0.084

NUDT5 (UniProt Q9UKK9)
inactive: [1] 0.053 | [2] -0.126 | [3] -0.012 | [4] -0.097 | [5] -0.158

NACC1 (UniProt Q96RE7)
inactive: [1] 0.013 | [2] -0.004 | [3] 0.027 | [4] 0.013 | [5] 0.033

NUSAP1 (UniProt Q9BXS6)
inactive: [1] 0.039 | [2] 0.018 | [3] -0.001 | [4] 0.026 | [5] -0.223

OGFOD2 (UniProt Q6N063)
Chain of UniProt Q6N063 (Q6N063 whole entry, looked up): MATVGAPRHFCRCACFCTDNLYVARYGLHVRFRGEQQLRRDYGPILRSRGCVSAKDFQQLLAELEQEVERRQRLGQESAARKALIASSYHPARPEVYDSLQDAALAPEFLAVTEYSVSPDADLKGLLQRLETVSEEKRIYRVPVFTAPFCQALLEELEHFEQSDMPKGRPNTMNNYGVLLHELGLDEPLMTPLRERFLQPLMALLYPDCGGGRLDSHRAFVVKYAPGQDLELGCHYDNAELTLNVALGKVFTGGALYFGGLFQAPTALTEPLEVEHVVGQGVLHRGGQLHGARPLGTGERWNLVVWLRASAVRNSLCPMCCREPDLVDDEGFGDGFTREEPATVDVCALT
inactive: [1] -0.079 | [2] 0.049 | [3] -0.07 | [4] 0.033 | [5] 0.076

NIT2 (UniProt Q9NQR4)
inactive: [1] -0.033 | [2] 0.017 | [3] 0.027 | [4] -0.007 | [5] 0.058

NUDT4 (UniProt Q9NZJ9)
Chain of UniProt Q9NZJ9 (Q9NZJ9 whole entry, looked up): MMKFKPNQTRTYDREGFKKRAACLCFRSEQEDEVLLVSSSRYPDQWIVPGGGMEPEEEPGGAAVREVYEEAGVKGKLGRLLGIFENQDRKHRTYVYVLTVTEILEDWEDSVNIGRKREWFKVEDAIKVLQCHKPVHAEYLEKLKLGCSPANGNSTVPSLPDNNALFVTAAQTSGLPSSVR
inactive: [1] 0.037 | [2] -0.025 | [3] 0.004 | [4] 0.075 | [5] 0.242

NUP133 (UniProt Q8WUM0)
inactive: [1] 0.05 | [2] 0.046 | [3] 0.014 | [4] 0.025 | [5] -0.052

NOSIP (UniProt Q9Y314)
Chain of UniProt Q9Y314 (Q9Y314 whole entry, looked up): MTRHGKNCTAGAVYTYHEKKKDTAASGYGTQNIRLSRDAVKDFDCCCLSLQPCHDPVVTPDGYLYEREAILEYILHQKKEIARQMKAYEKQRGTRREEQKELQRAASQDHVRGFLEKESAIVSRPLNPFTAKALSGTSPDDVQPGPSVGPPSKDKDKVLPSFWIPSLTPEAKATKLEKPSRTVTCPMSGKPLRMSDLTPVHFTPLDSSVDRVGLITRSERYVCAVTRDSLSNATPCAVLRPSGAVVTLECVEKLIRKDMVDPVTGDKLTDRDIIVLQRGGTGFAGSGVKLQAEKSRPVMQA
inactive: [1] 0.018 | [2] -0.005 | [3] -0.018 | [4] 0.019 | [5] 0.012

NNT (UniProt Q13423)
Chain of UniProt Q13423 (Q13423 whole entry, looked up): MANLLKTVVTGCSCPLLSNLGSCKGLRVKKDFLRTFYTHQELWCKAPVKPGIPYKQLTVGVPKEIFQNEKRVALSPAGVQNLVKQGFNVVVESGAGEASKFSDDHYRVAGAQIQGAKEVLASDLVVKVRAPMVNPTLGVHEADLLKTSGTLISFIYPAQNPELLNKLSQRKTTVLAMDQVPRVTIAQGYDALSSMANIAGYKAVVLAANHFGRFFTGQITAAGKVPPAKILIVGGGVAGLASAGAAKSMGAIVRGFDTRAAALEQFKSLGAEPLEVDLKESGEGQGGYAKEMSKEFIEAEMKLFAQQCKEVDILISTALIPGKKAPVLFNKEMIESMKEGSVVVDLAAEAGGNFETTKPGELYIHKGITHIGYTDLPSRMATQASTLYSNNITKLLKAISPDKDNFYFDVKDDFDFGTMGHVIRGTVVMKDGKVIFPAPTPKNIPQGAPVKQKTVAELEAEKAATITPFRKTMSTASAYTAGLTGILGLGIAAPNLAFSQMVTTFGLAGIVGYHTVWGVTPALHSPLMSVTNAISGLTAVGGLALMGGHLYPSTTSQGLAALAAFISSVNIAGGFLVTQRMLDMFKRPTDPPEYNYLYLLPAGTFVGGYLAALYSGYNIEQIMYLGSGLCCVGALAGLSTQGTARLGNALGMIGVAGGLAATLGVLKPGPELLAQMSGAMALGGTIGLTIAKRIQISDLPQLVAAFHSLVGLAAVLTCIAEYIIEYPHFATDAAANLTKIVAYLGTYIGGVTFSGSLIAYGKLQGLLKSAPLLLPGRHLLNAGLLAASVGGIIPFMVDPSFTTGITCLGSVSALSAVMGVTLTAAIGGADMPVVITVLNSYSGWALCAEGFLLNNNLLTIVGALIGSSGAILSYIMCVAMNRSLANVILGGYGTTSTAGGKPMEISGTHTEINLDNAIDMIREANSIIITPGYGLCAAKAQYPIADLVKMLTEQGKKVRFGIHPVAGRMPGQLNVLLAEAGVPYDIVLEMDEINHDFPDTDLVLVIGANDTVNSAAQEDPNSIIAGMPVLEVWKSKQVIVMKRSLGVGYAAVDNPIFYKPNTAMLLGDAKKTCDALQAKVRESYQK
inactive: [1] -0.005 | [2] 0.052 | [3] 0 | [4] 0.015 | [5] 0.034

NFIC (UniProt P08651)
Chain of UniProt P08651 (P08651 whole entry, looked up): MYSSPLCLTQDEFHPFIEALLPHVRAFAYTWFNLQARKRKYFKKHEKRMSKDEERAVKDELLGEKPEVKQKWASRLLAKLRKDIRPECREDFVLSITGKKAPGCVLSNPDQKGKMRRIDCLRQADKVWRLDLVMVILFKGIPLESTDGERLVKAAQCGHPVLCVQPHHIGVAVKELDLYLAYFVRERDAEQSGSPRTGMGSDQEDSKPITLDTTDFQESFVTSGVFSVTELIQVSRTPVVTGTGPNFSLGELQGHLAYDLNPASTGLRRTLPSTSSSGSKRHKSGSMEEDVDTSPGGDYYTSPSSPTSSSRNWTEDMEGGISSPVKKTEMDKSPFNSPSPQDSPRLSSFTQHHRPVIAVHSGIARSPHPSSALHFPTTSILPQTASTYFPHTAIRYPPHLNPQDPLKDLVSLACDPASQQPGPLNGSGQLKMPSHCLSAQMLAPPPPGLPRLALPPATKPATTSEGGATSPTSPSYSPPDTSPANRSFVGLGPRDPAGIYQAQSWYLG
inactive: [1] 0.023 | [2] 0.018 | [3] -0.056 | [4] 0.052 | [5] -0.177

MTHFD1, A0A384N5Y3
Chain of MTHFD1, A0A384N5Y3 (A0A384N5Y3 whole entry, looked up): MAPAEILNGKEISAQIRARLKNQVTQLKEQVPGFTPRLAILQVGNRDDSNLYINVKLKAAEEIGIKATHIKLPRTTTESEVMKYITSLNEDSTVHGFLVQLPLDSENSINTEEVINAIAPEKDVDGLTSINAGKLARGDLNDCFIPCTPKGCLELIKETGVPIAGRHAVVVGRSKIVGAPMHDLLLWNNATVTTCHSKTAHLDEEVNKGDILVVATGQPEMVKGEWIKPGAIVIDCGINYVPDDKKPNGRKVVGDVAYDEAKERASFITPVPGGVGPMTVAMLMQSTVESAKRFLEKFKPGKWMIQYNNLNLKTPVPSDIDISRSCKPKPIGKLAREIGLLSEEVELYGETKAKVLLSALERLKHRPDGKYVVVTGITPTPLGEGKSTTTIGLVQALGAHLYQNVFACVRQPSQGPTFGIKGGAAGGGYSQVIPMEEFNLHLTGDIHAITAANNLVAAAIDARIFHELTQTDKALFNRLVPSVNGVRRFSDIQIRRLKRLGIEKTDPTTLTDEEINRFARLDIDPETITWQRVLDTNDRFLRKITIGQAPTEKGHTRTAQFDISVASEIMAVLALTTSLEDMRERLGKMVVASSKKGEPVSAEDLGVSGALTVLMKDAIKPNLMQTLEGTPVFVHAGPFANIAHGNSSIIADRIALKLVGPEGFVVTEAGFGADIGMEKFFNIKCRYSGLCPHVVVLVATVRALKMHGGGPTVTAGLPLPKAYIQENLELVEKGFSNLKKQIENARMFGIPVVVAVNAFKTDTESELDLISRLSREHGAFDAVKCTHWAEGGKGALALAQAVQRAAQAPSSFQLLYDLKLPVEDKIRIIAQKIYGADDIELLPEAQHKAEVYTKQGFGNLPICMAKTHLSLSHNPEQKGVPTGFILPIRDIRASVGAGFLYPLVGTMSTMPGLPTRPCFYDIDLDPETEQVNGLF
inactive: [1] -0.003 | [2] -0.002 | [3] 0.015 | [4] 0.018 | [5] 0.071

NAP1L5 (UniProt Q96NT1)
Chain of UniProt Q96NT1 (Q96NT1 whole entry, looked up): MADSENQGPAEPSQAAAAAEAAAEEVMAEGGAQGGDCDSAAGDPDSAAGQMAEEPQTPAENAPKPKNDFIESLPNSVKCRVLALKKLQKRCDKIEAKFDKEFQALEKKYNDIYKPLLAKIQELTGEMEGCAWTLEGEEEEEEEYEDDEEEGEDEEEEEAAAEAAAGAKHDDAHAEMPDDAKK
inactive: [1] 0.082 | [2] -0.023 | [3] -0.028 | [4] -0.082 | [5] 0.304

NUMBL (UniProt Q9Y6R0)
inactive: [1] -0.047 | [2] 0.038 | [3] 0.039 | [4] -0.096 | [5] -0.012

NEBL (UniProt O76041)
inactive: [1] -0.074 | [2] 0.011 | [3] 0.047 | [4] 0.043 | [5] 0.014

NAA35 (UniProt Q5VZE5)
inactive: [1] 0.004 | [2] 0.066 | [3] -0.023 | [4] -0.002 | [5] 0.086

OLA1 (UniProt Q9NTK5)
inactive: [1] -0.001 | [2] 0.04 | [3] 0 | [4] 0.011 | [5] 0.022

ORC5 (UniProt O43913)
Chain of UniProt O43913 (O43913 whole entry, looked up): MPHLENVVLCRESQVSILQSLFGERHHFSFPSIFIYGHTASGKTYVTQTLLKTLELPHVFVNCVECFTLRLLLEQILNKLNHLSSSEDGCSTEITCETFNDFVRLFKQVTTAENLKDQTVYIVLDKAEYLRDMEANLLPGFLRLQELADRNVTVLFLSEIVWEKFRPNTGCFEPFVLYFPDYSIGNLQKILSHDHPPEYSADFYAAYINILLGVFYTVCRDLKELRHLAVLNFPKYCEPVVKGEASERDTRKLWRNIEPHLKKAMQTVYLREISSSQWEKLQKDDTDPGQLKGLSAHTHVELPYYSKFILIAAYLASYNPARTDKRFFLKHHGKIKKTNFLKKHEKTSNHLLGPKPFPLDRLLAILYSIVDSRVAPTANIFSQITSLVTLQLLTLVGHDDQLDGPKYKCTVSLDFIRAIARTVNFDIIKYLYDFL
inactive: [1] -0.037 | [2] -0.022 | [3] 0.029 | [4] 0.003 | [5] 0.021

PAFAH1B3 (UniProt Q15102)
inactive: [1] 0 | [2] 0.042 | [3] 0.045 | [4] 0.047 | [5] 0.014
